From PubChem BioAssay (EPA / NIEHS)
The source made the active and inactive calls. The calls were made as follows: active = hit-call score of the fitted dose curve at least 0.9, where 1 is the maximum; inactive = score below 0.9.

Each compound was assayed on CYP3A5 (gene 1577) (assay: LTEA_HepaRG_CYP3A5: Life Technologies and Expression Analysis (LTEA) Assay for CYP3A5 using HepaRG (AID 2283493)). Settings: mRNA level, 48 h; actives raise or lower the signal.
Outline: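 HepaRG plated 48 h, switched to serum-free induction medium, chemicals added 48 h (max 100 uM, half-log, 0.5% DMSO). RNA isolated; CYP3A5 by TaqMan qRT-PCR. Gain/loss vs DMSO.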

| SMILES | outcome |
| --- | --- |
| CCCCCCOCCO | inactive |
| O=C(OCCCCCOC(=O)c1ccccc1)c1ccccc1 | inactive |
| CNCc1cc(F)ccc1Oc1ccc(Cl)c(Cl)c1 | inactive |
| COC(=O)c1ccc(O)cc1 | inactive |
| NC(=O)Cn1c(=O)cc(CCN2CCN(c3nccc4sccc34)CC2)c2ccc(F)cc21 | inactive |

These compounds were tested on Fatty Acid-Binding Protein 1 (FABP1), FABP1 (gene 2168) (assay: LTEA_HepaRG_FABP1: Life Technologies and Expression Analysis (LTEA) Assay for Fatty Acid-Binding Protein 1 (FABP1) using HepaRG (AID 2283494)). Settings: mRNA level, 48 h; actives raise or lower the signal.
Outline: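 Differentiated human HepaRG cells exposed 48 h in serum-free induction medium to eight half-log concentrations up to 100 uM (0.5% DMSO), duplicate. FABP1 mRNA by qRT-PCR, normalised to ACTB, GAPDH, POLR2A; bidirectional fitting against DMSO.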

| SMILES | outcome | AC50 |
| --- | --- | --- |
| CCOC(=O)CCC(=O)OCC | inactive | – |
| CCc1c(C(=O)NN2CCCCC2)nn(-c2ccc(Cl)cc2Cl)c1-c1ccc(Br)cc1 | – | 36.2 µM (active) |
| Nc1nc(N)c2nc(CNc3ccc(C(=O)N[C@@H](CCC(=O)O)C(=O)O)cc3)cnc2n1 | inactive | – |
| CCCCCCCCCCO | inactive | – |
| CCCCN(CCCC)CCCC | inactive | – |
| Oc1ccc2ccccc2c1N=Nc1ccccc1 | – | 16.2 µM (active) |
| CCOC(=O)C(C)(C)Oc1ccc(Cl)cc1 | inactive | – |
| CCCc1cc(=O)[nH]c(=S)[nH]1 | inactive | – |
| CC1(C)CC(N=C=O)CC(C)(CN=C=O)C1 (centres undefined) | – | 26.2 µM (active) |
| CCOc1ccc2c(c1)C(C)=CC(C)(C)N2 | – | 50 µM (active) |
| Cc1cccc([N+](=O)[O-])c1C | inactive | – |
| O=c1[nH]cc(F)c(=O)[nH]1 | inactive | – |
| Cc1cc(=O)[nH]c(=S)[nH]1 | inactive | – |
| Nc1ccc(S(=O)(=O)c2ccc(N)cc2)cc1 | inactive | – |
| C=CCOC(=O)c1ccccc1C(=O)OCC=C | inactive | – |
| C=CCc1ccc(O)c(OC)c1 | inactive | – |
| CCCCCCC(=O)OCC | inactive | – |
| CCNc1cccc(C)c1 | inactive | – |
| C[C@]12C=CC(=O)C=C1CC[C@@H]1[C@@H]2C(=O)C[C@@]2(C)[C@H]1CC[C@]2(O)C(=O)CO | inactive | – |
| O=c1c(O)c(-c2ccc(O)c(O)c2)oc2cc(O)cc(O)c12 | inactive | – |
| COc1ccc2c(c1)c(CC(=O)O)c(C)n2C(=O)c1ccc(Cl)cc1 | inactive | – |
| COc1ccc(S(=O)(=O)N2C(=O)[C@@](c3ccccc3OC)(N3C[C@H](O)C[C@H]3C(=O)N(C)C)c3cc(Cl)ccc32)c(OC)c1 | – | 26.9 µM (active) |
| CCCCCCCCCCCC(=O)OC | inactive | – |
| Cc1ccc(C(C)C)c(O)c1 | inactive | – |
| CCCCCCOCCO | inactive | – |
| O=C(OCCCCCOC(=O)c1ccccc1)c1ccccc1 | inactive | – |
| CNCc1cc(F)ccc1Oc1ccc(Cl)c(Cl)c1 | – | 84 µM (active) |
| COC(=O)c1ccc(O)cc1 | inactive | – |
| NC(=O)Cn1c(=O)cc(CCN2CCN(c3nccc4sccc34)CC2)c2ccc(F)cc21 | – | 12.3 µM (active) |
